Each structure is given as a SMILES string. Compounds without any hit were thinned out: in the full panel of roughly 83,000, 20% have a hit.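 Single-dose data. Exposure time 48 hours. Values below 10 considered active.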 Values without a mark were called inactive. Active and inactive are the calls of the source.

This experiment deals with MDA-MB-468 breast. Put plainly: NCI-60 one-dose screen, 48 h (100 = growth as untreated, 0 = no growth, -100 = all killed). The following applies: 10 µM unless noted.
In the case of `COC(=O)c1cc(-c2cc(OC)c(OC)c(OC)c2)[nH]c1N/N=C/c1c(Cl)cccc1Cl`, the growth is -9.15% (active).
As to `O=C(O)COc1c(Cl)cc([N+](=O)[O-])cc1Cl`, the growth was 99.4%.
Under `CC(=O)Oc1ccc(C(OC(C)=O)OC(C)=O)cc1` stands 109%.
On to `O=C1[C@H]2Cc3c([nH]c4ccccc34)[C@@H](c3ccc(Cl)cc3)N2C(=O)CN1C1CCN(Cc2ccccc2)CC1`, for which the growth is 27.3%.
For `C=C(C)[C@@H]1CC[C@]2(C(=O)OCCOCCOCC[P+](c3ccccc3)(c3ccccc3)c3ccccc3)CC[C@]3(C)[C@H](CC[C@@H]4[C@@]5(C)CC[C@H](OC(C)=O)C(C)(C)[C@@H]5CC[C@]43C)[C@@H]12`, the growth is -76.5% (active).
Under `CN1C(=O)/C(=C/c2ccc(C(=O)Nc3ncc(Cc4ccc(Cl)cc4)s3)cc2)SC1=S` stands 25.2%; under `COc1cc2c(cc1OC)C(C)N(S(N)(=O)=O)CC2` (stereo not given), 99.6%.
With `CC12CCC3C(CCC4CC(O)CCC43C)C1C/C(=C/O)C(=O)O2` (stereo not given), the growth is 108%.
On to `COc1ccc(/C=N/NC(=O)CN2CCN(c3cc4c(cc3F)c(=O)c(C(=O)O)cn4C3CC3)CC2)cc1O`, for which the growth was 101%.
Under `CCOC(=O)NNc1nncc2ccccc12` stands 105%; under `O=C(O)c1ccc(-n2cc(/C=N/Nc3ccccc3F)c(-c3ccc(O)cc3)n2)cc1`, 78.3%; under `CCN(CC)CCC(CNc1ccnc2cc(Cl)ccc12)c1ccccc1` (stereo not given), -35.6% (active).
Take `OC(c1cc(C23CC4CC(CC(C4)C2)C3)nc2c(Cl)cc(Cl)cc12)C1CCCCN1` (stereo not given): the growth was -89.7% (active).
As for `COc1ccc(S(=O)(=O)Nc2cc(/C=C\c3cc(OC)c(OC)c(OC)c3)cc(OC)c2OC)cc1`, the growth is 19.5%.
On to `c1ccc2c[n+](Cc3ccc4ccccc4n3)ccc2c1`, for which the growth is -0.701% (active).
On to `Cc1nc2ccc(C(=O)NCc3cc(C(=O)O)c(C)o3)cc2nc1C`, for which the growth is 98.7%.
As to `CC(Br)c1nc2ccccc2cc1C(N)=O` (stereo not given), the growth is 105%.
For the molecule `COc1cc(C(C)=C(c2ccc(OCCN(C)C)cc2)c2ccc(OCCN(C)C)cc2)ccc1F`, the growth is 93.3%.
Regarding `CCCCOc1nc2ccc(OC)cc2cc1-c1cc(-c2ccc(Cl)cc2)nc(-c2ccc(Cl)cc2)c1`, the growth is 95.2%.
As for `Oc1[nH]c2ccccc2c1/C=c1/ccc2c(c1)N=C(c1cc(F)cc(F)c1)N=2`, the growth is 20.6%.
Consider `COc1ccccc1-n1cc(C#N)c(N)c1C(=O)c1ccc(Br)cc1`, for which the growth is 31.3%.
`O=C(CN1C(=O)CCC1=O)Nc1ncc(Cc2ccc(F)cc2)s1`: the growth was 109%.
Under `O=S(=O)(Oc1ccc(-c2cn3ccoc3n2)cc1)C1CCCCC1` stands 92.3%.
For `OC1CCCN(Cc2ccccc2)C1` (stereo not given), the growth is 103%.
Under `COc1ccc(C2=NNC(c3cc(Cc4ccc(O)c(C5CC(c6ccc(OC)cc6)=NN5)c4)ccc3O)C2)cc1` (stereo not given) stands 65%; under `O=NN(CCCl)C(=O)Nc1ccc(NC(=O)N(CCCl)N=O)cc1`, 96.4%; under `CCCCNC(=O)c1cc([N+](=O)[O-])cc(C2CCCCC2)c1O`, -1.64% (active).
Under `ON1CCCC1` stands 108%; under `O=C1/C(=C\c2ccco2)SC(=S)N1CCc1ccc(O)cc1`, 54.9%.
`CCOC(=O)c1cc(C(=O)c2cc(OC)cc(OC)c2)n2ncc3ccccc3c12`: the growth was 8.22% (active).
Turning to `CN(C)c1ccc2cc(-c3ccccc3F)c(N)nc2c1`, the growth is 25.6%.
Regarding `O=C(Nc1cccc2ccccc12)NC1CC1`, the growth was 96%.
Consider `COc1c(O)cc2oc3cc(O)c(CC=C(C)C)c(O)c3c(=O)c2c1C/C=C(\C)CCC=C(C)C`, for which the growth was 82.1%.
For the molecule `COc1cc(CCCO)c(OC)c(OC)c1OC`, the growth is 104%.
For the molecule `CNC(=O)c1cc(-c2ccc(NC(=S)Nc3cc(C(F)(F)F)cc(C(F)(F)F)c3)cc2)nc2cccnc12`, the growth was -8.04% (active).
On to `CN=S(=O)(OCCCCCOS(=O)(=NC)c1ccc(C)cc1)c1ccc(C)cc1` (stereo not given), for which the growth is 83.3%.
Turning to `c1ccn2nnnc2c1`, the growth is 107%.
As to `C[C@H](NC(=O)[C@@H]1CSSC[C@@H](NC(=O)Cc2nc3ccccc3cc2O)C(=O)NCC(=O)N1C)c1ccccc1`, the growth is 17.5%.
For `O=C(Nc1ccccc1O)c1ccccc1Nc1ccnc(C(F)(F)F)c1`, the growth was 116%.
For the molecule `O=c1nc(-c2ccccc2)c2cc(-c3ccc(N4CCCC4)nc3)ccc2[nH]1`, the growth is 48.4%.

The record behind these values is PubChem BioAssay (NCI).
